Source: PubChem BioAssay AID504329 (Southern Research Specialized Biocontainment Screening …, 2011)
About 1,000 (0.29%) of roughly 340,000 compounds were called active. A selection follows. Potency and affinity values are given separately. Unmarked numbers belong to inactive results. No stated cut-off is given here; in the data, inconclusive means inhibition above about 27% without an active follow-up result; inactive means below that.

Experiment: H1N1 influenza NS1A inhibitors, functional cell based assay (AID 504329)
Conditions: percent inhibition, at 12.5 µM, active compounds read high

SMILES | inhibition [%]
CCN1CCN(C(c2cc(OC)ccc2OC)c2nnnn2Cc2ccccc2)CC1 (stereo not drawn) | -5.45
Cc1cn(CC(=O)NCc2ccc3c(c2)OCO3)c(=O)[nH]c1=O | 0.05
Cc1ccc(C(=O)COC(=O)CNC(=O)c2cccs2)cc1C | 3.9
Cc1ccc(CS(=O)Cc2ccc(C(=O)NCCc3ccccc3)o2)cc1 (stereo not drawn) | 3.5
COc1ccc(N2CCN(C(=O)c3c(C)nn(-c4ccccc4)c3C)CC2)cc1 | 1.11
COc1ccc(C(=O)Nc2ccc(Cl)cc2C(=O)N2CCCC(C)C2)cc1OC (stereo not drawn) | -10.1
O=S1(=O)[C@H]2CC3O[C@]2(C[C@@H]3c2ccc(F)cc2)CN1Cc1ccc(Cl)cc1 | -1.02
COc1cc(C(=O)NC2CCN(Cc3nnnn3Cc3cccs3)CC2)cc(OC)c1OC | -19
CCCNc1ncnc2onc(C)c12 | -5.28
Clc1cnc(Nc2cccnc2)c(Cl)c1 | -6.41
O=C(Nc1ccncc1)c1cc2ccccc2cc1O | -5.8
Oc1cc(NCc2ccc(F)cc2)cc2cccnc12 | -7.28
Oc1cc(NCc2ccc(Cl)cc2)cc2cccnc12 | -7.85
c1ccc(-c2csc(Nc3cccnc3)n2)nc1 | 14.1
Oc1cc(Nc2ccccc2)cc2cccnc12 | 3.79
CC(=O)c1ccccc1OCC(O)CN1CCN(c2ccccn2)CC1 (stereo not drawn) | -18.6
CCOc1ccccc1N(CC(=O)Nc1ccccc1C(=O)N1CCOCC1)S(C)(=O)=O | -12.1
COC(=O)c1ccccc1NC(=O)Nc1cccnc1 | -5.77
CCOP(=O)(OCC)C(NC(=O)Nc1ccc(Cl)cc1)C(N)=O (stereo not drawn) | -4.5
COc1cccc2cc(C(=O)NCC3CCCO3)c(=O)oc12 (stereo not drawn) | 6.96
COc1ccc(/C(O)=C2\C(=O)C(=O)N(CCN3CCOCC3)C2c2ccccc2OC)cc1 (stereo not drawn) | -5.93
CCc1cccc(NC(=O)CSCc2cc(=O)[nH][nH]2)c1 | 4.49
Cc1cnc(-n2c(=S)[nH]c3ccccc3c2=O)s1 | -7.74
O=C(NCc1cc(C(F)(F)F)ccc1F)C1CCC(=O)N(C2CC2)C1 (stereo not drawn) | -6.88
Nc1ccc(N2CCN(c3ccc(F)cc3)CC2)cc1 | -1.58

SMILES | inhibition [%]
CCN1CCN(c2ccc(N)cc2)CC1 | 11.3
N#Cc1ccc(C(=O)Nc2cc(C3CC3)nn2-c2ccccc2)cc1 | -9.27
CC[n+]1c(C)sc2c3ccsc3ccc21 | 2.89
Cn1c(SCC(=O)Nc2ccc(C(N)=O)cc2)nc2c(c1=O)SCC2 | -1.68
Oc1ccccc1N=N/C(=N/Nc1ccccc1O)c1ccccc1 | -1.57
Oc1ccccc1N=Nc1ccccc1O | 21.9
CC(=O)NC1C(Oc2ccccc2C)OC2COC(c3ccco3)OC2C1O (stereo not drawn) | -4.4
Cc1ccn(CC(=O)N2CCCC(C(=O)c3cccc4ccccc34)C2)n1 (stereo not drawn) | 1.06
Cc1ccc(N2CC(C(=O)N3CCC(C(=O)NCCCOC(C)C)CC3)CC2=O)cc1 (stereo not drawn) | -11.9
Cc1ccccc1OCC(=O)N/N=C/c1cccc2cccnc12 | 11.7
COc1ccc(OCC(=O)N/N=C/c2cccc3cccnc23)cc1 | 27.8
O=C(COc1ccc(F)cc1)N/N=C/c1cccc2cccnc12 | -1.12
COc1cccc(/C=N/NC(=O)COc2cccc3cccnc23)c1O | -3.74
Cc1ccc(C(F)(F)F)cc1NC(N)=S | 5.01
Nn1cnnc1N/N=C/c1ccc(Cl)cc1Cl | -12.4
COc1ccc(/C=N/Nc2nncn2N)cc1Br | 9.22
Cc1ccc(N(C)S(=O)(=O)c2ccc3[nH]cc(C(=O)NCCCN4CCOCC4)c(=O)c3c2)cc1C | 4.79
Cc1cc(=O)[nH]c(N/N=C/c2ccccc2C(F)(F)F)n1 | -5.35
Nc1ccc(N=Nc2ccccc2)c(N)n1 | 18
Nc1ccc(N=Nc2ccccc2)c2ccccc12 | -3.26
COCCn1c(CN2CC(C)CC(C)C2)nc2c1c(=O)n(C)c(=O)n2C (stereo not drawn) | 3.18
CN(C)c1ccc(/C=C/c2cc[n+](C)cc2)cc1 | 7.63
CN(C)c1ccc(/C=C/c2nc3ccccc3s2)cc1 | -0.93
CC[n+]1c(/C=C/N(C)c2ccccc2)sc2ccc(Cl)cc21 | 0.72
CC[n+]1c(/C=C/C=C/N(C(C)=O)c2ccccc2)sc2ccccc21 | 25.6

SMILES | inhibition [%]
CCOc1nc(SCCOc2ccccc2)nc(N(C)C)n1 | 21.4
COc1ccc(NS(=O)(=O)c2cccc(C(=O)N/N=C(\C)c3ccncc3)c2)cc1 | -5.23
Clc1cc2cccnc2c2ccccc12 | -7.93
Clc1ccc2ccc3cccnc3c2n1 | -25.7
Oc1c(Cl)cc(Cl)c2cccnc12 | -14.4
O=S1(=O)NC(=NCCc2ccccn2)c2ccccc21 | -4.92
O=Cc1ccc2ccc3cccnc3c2n1 | 9.05
Cc1ccc2ccc3ccc(C)nc3c2n1 | -7.29
c1cnc2c(c1)ccc1ncccc12 | -2.85
Cc1ccc2cccnc2c1N | -4.2
CCc1cc(C(=O)N2CCCC(N3CCN(c4cccc(C(F)(F)F)c4)CC3)C2)n(C)n1 (stereo not drawn) | -0.25
CCO/C=C/C(O)(CNC(=O)COc1ccccc1F)C(F)(F)F (stereo not drawn) | -0.96
Cc1ccc(S(=O)(=O)N2CCN(S(=O)(=O)N3CCC(C)CC3)CC2)cc1C | 2.71
CC(=O)Nc1nnc(SCC(=O)N2CCc3ccccc32)s1 | -6.4
O=C(NNc1ccc(-c2csnn2)cc1)c1ccccc1C(F)(F)F | -23.8
CC1=C(C(=O)Nc2cc(C(=O)N3CCN(c4cccc(C)c4C)CC3)ccc2C)SCCO1 | 8.75
O=C(NC1=C(Nc2ccc(Cl)cc2)C(=O)c2ccccc2C1=O)c1ccccc1 | 12.2
Cc1cccc(NC2=C(NC(=O)c3ccccc3)C(=O)c3ccccc3C2=O)c1 | 28.6
CN(C1=C(NC(=O)c2ccccc2)C(=O)c2ccccc2C1=O)C1CCS(=O)(=O)C1 (stereo not drawn) | 4.18
O=C(NC1=C(Nc2ccc(F)cc2)C(=O)c2ccccc2C1=O)c1ccc(Cl)cc1 | -4.19
COc1ccc(NC(=O)CN2CCN(CC(=O)Nc3ccccc3Cl)CC2)cc1Cl | 3.53
COc1cccc(CC(CC(=O)O)C(=O)Nc2cc(C)ccc2C)c1 (stereo not drawn) | 2.74
CN1C(=O)/C(=C2\SC(=S)N(NC(=O)c3cccnc3)C2=O)c2ccccc21 | 6.82
O=C(CNC(=O)c1ccco1)N/N=C/c1c[nH]c2ccccc12 | -1
Cc1c(NC(C)C)c(=O)n(-c2ccccc2)n1C | -3.1

SMILES | inhibition [%]
Cc1c(NS(=O)(=O)c2ccc(Br)cc2)c(=O)n(-c2ccccc2)n1C | -8.19
Cc1c(NN=C(C#N)C#N)c(=O)n(-c2ccccc2)n1C | -11.5
COC(=O)C(=NNc1c(C)n(C)n(-c2ccccc2)c1=O)C(=O)OC | -4.26
Cc1c(C=C2C(=O)NC(=O)NC2=O)c(=O)n(-c2ccccc2)n1C | -5.56
Cc1c(NP(=O)(c2ccc(Br)cc2)c2ccc(Br)cc2)c(=O)n(-c2ccccc2)n1C | -4.88
CCS(=O)(=O)Nc1c(C)n(C)n(-c2ccccc2)c1=O | -2.8
C=CCSC(=S)Nc1c(C)n(C)n(-c2ccccc2)c1=O | -2.87
CCN(C(=O)COC(=O)CNS(=O)(=O)c1ccc2ccccc2c1)C1CCCCC1 | -3.12
CCn1c(=O)[nH]c(=O)c2c(N)c(C(=O)c3ccccc3OC)sc21 | 14.2
CCC(CC)CN1CCC(CN2C(=O)C(=O)NC[C@@H]2[C@@H](C)CC)CC1 | -5.8
CC(=O)c1cccc(NC(=O)C2CCN(C(=O)c3cccs3)CC2)c1 | -11.1
Cc1ccc(SCC(=O)OCC(=O)Nc2ccc3[nH]c(=O)[nH]c3c2)cc1C | -0.9
COc1ccccc1NC(=O)/C(=C\c1cccs1)NC(=O)c1ccco1 | 2.01
COc1ccc2c(COC(=O)CC3Sc4ccccc4NC3=O)cc(=O)oc2c1 (stereo not drawn) | -3.14
Cc1c(NC(=O)CN2C(=O)C(=O)N(Cc3ccccc3)C2=O)c(=O)n(-c2ccccc2)n1C | -4.35
Cc1c(NC(=O)NCc2ccccc2)c(=O)n(-c2ccccc2)n1C | 0.65
COc1ccc(/C=N/NC(=O)c2cc(C)oc2C)cc1OCc1ccccc1 | 9.7
COc1ccc(/C=N/NC(=O)c2ccco2)cc1OCc1ccccc1 | 0.58
CC(C)CCNC(=O)NC(=O)COc1ncnc2sccc12 | -13.5
O=C(CSc1nncs1)Nc1cc(S(=O)(=O)N2CCOCC2)ccc1N1CCCC1 | -2.14
O=C(COc1ccccc1[N+](=O)[O-])N1CCN(C(=O)c2ccco2)CC1 | 8.66
CCOc1ccc2c(c1)C(=NNC(=O)c1ccccn1)c1cc(OCC)ccc1-2 | 7.92
COc1ccc2c(c1)C(=NNC(=O)c1ccccn1)c1cc(OC)ccc1-2 | -2.18
